What follows are sequences tested against ADCYAP1 (assay: pooled miR-30 sensor sort-seq; sequence = guide strand). Conditions: shRNA.
TAGGCCTCGTTAAGGATCCCGT showed a sensor-assay potency score (higher = more potent) of -0.922. With TAGCGGCTGTAGCTGTCCGTGA the sensor-assay potency score (higher = more potent) was -1.1. Work on TGCTGTGCATGATTATCCCATA yielded a sensor-assay potency score (higher = more potent) of -1.74. Work on TGTCCGTGAAGATCCCGTCCGA yielded a sensor-assay potency score (higher = more potent) of -0.344. Work on TTTGTTTATACCTCTTCCCTAG yielded a sensor-assay potency score (higher = more potent) of 0.232. With TTGACAGCCATTTGTTTCCGGT the sensor-assay potency score (higher = more potent) was -0.424. TAACCCTTTGTTTATACCTCTT gave a sensor-assay potency score (higher = more potent) of -0.602. Work on ATTTGTTTCCGGTAGCGGCTGT yielded a sensor-assay potency score (higher = more potent) of -0.122. Work on TTCCTCTGGCCTGATCCCGGGG yielded a sensor-assay potency score (higher = more potent) of -1.18. TTGTTTATACCTCTTCCCTAGG was tested, and the sensor-assay potency score (higher = more potent) was -0.956. Sequence TTACATAAATACATGTTTGGAT has a sensor-assay potency score (higher = more potent) of -0.0777. For TTGGATAGAACACACGAGCGAT, the sensor-assay potency score (higher = more potent) was -0.826. For TGGGCGACATCTCTTCTCCCGG, the sensor-assay potency score (higher = more potent) was -1.69. TTCCGGTAGCGGCTGTAGCTGT was tested, and the sensor-assay potency score (higher = more potent) was -1.35. With TACGCCTCTTCCTCTGGCCTGA the sensor-assay potency score (higher = more potent) was -1.02. For TGTTTGGATAGAACACACGAGC, the sensor-assay potency score (higher = more potent) was -1.09. TTTGTTTCCGGTAGCGGCTGTA gave a sensor-assay potency score (higher = more potent) of -0.47. TATCCCATAGACCAGCAGGGCC gave a sensor-assay potency score (higher = more potent) of -1.32. Sequence TAGCTGTCCGTGAAGATCCCGT has a sensor-assay potency score (higher = more potent) of -0.391. Work on TTGTTTCCGGTAGCGGCTGTAG yielded a sensor-assay potency score (higher = more potent) of -0.993. For TCCGTGAAGATCCCGTCCGAGT, the sensor-assay potency score (higher = more potent) was -1.83.

What follows are sequences tested against ADC in the same assay as above. Conditions: shRNA.
In the case of TTCTGCAGCCATCAGCTGCCTT, the sensor-assay potency score (higher = more potent) is reported as -1.15. TTGTCAAACAGGACTGAGTTGA was tested, and the sensor-assay potency score (higher = more potent) was -0.112. TGACACTCCAAACTTTAGGCTC showed a sensor-assay potency score (higher = more potent) of -0.511. Sequence TTCTTCTGCAGGATGGGGGTAG has a sensor-assay potency score (higher = more potent) of -0.285. For TTGATCACGGAAGCAATCTCTT, the sensor-assay potency score (higher = more potent) was -0.838. ATGTTGTCAAAGACCAGCCAGT showed a sensor-assay potency score (higher = more potent) of -1.56. TGGTCTTGGAGGTGGAACCATT gave a sensor-assay potency score (higher = more potent) of -1.77. Work on TTTTCAAGCAGGTGTCTGCAGG yielded a sensor-assay potency score (higher = more potent) of -0.788. TTGCATACTTGAACTACAGCGA gave a sensor-assay potency score (higher = more potent) of 0.563. Sequence TTTCAGTGACACTCCAAACTTT has a sensor-assay potency score (higher = more potent) of -0.644. For TTCAGTGACACTCCAAACTTTA, the sensor-assay potency score (higher = more potent) was -0.979. TACACGATGGTCTTGGAGGTGG gave a sensor-assay potency score (higher = more potent) of -0.24.

Each sequence was assayed against ADD2 in the same assay as above. Conditions: shRNA.
TCTTATAGCTCTTCCATCCATC gave a sensor-assay potency score (higher = more potent) of -0.635. TTCACTGCAAGAAACTCCCTTA gave a sensor-assay potency score (higher = more potent) of 0.39. Sequence TTGATAGGCGTCATCATGGAGA has a sensor-assay potency score (higher = more potent) of -0.575. For TAAATGTAGAGATAGCTCCATC, the sensor-assay potency score (higher = more potent) was -0.556. TTGTTCTCGAATCTTGTTCCTC was tested, and the sensor-assay potency score (higher = more potent) was -0.198. With TTTGTCTCTGCCTCCTTCGCTG the sensor-assay potency score (higher = more potent) was -0.0606. With TCAAGTTCTAGTTTCTTCCTCT the sensor-assay potency score (higher = more potent) was 0.727.
Further: reference of the scale not given here.
